According to PubChem BioAssay AID1159580 (chemical genetic matrix, 2015):
In all, about 5,500 compounds went through this assay and about 2,000 (36%) were called active. Roughly 18% stayed inconclusive and do not appear here. Rule as the data show it: active = normalized growth mostly below about 0.91 (no sharp cut-off); inconclusive = no clear call, values can overlap the other calls; inactive = mostly above about 0.92. Some of the results follow.

Assay: chemical genetic growth profiling, strain panel (AID 1159580);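 also: tested at 20 µM; growth read once vehicle control cultures reached saturation at 30 °C; 1 = growth at the plate median or of vehicle wells; lower values mean less growth of the strain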
Conditions: growth OD
[1] = S. cerevisiae deletion strains, locus YAL040C, strain CLN3, stronger effect = lower value
[2] = S. cerevisiae deletion strains, locus YCL061C, strain MRC1 (second series), stronger effect = lower value
[3] = S. cerevisiae deletion strains, locus YDR150W, strain NUM1, stronger effect = lower value
[4] = S. cerevisiae deletion strains, locus YDR363W, strain ESC2, stronger effect = lower value
[5] = S. cerevisiae deletion strains, locus YER002W, strain NOP16, stronger effect = lower value
[6] = S. cerevisiae deletion strains, locus YGR078C, strain PAC10, stronger effect = lower value
[7] = S. cerevisiae deletion strains, locus YGR229C, strain SMI1, stronger effect = lower value
[8] = S. cerevisiae deletion strains, locus YMR263W, strain SAP30, stronger effect = lower value
[9] = S. cerevisiae deletion strains, locus YNL128W, strain TEP1, stronger effect = lower value
[10] = S. cerevisiae deletion strains, locus YNL153C, strain GIM3, stronger effect = lower value
[11] = S. cerevisiae deletion strains, locus YNL175C, strain NOP13, stronger effect = lower value
[12] = S. cerevisiae deletion strains, locus YNL197C, strain WHI3, stronger effect = lower value
[13] = S. cerevisiae deletion strains, locus YNL224C, strain SQS1, stronger effect = lower value
[14] = S. cerevisiae deletion strains, locus YOR083W, strain WHI5 (second series), stronger effect = lower value
[15] = S. cerevisiae deletion strains, locus YPL055C, strain LGE1, stronger effect = lower value
[16] = S. cerevisiae deletion strains, locus YDL101C, strain DUN1, stronger effect = lower value
[17] = S. cerevisiae deletion strains, locus YHR030C, strain SLT2, stronger effect = lower value
[18] = S. cerevisiae deletion strains, locus YAL013W, strain DEP1, stronger effect = lower value
[19] = S. cerevisiae deletion strains, locus YJR075W, strain HOC1, stronger effect = lower value
[20] = S. cerevisiae deletion strains, locus YPL241C, strain CIN2, stronger effect = lower value
[21] = S. cerevisiae deletion strains, locus YBR229C, strain ROT2, stronger effect = lower value
[22] = S. cerevisiae deletion strains, locus YEL061C, strain CIN8, stronger effect = lower value
[23] = S. cerevisiae deletion strains, locus YHR087W, strain rtc3, stronger effect = lower value
[24] = S. cerevisiae deletion strains, locus YJR043C, strain POL32, stronger effect = lower value
[25] = S. cerevisiae deletion strains, locus YLR039C, strain RIC1, stronger effect = lower value
[26] = S. cerevisiae deletion strains, locus YLR058C, strain SHM2 (second series), stronger effect = lower value
[27] = S. cerevisiae deletion strains, locus YLR085C, strain ARP6, stronger effect = lower value
[28] = S. cerevisiae deletion strains, locus YLR262C, strain YPT6, stronger effect = lower value
[29] = S. cerevisiae deletion strains, locus YML094W, strain GIM5, stronger effect = lower value
[30] = S. cerevisiae deletion strains, locus YMR219W, strain ESC1, stronger effect = lower value
[31] = S. cerevisiae deletion strains, locus YNL298W, strain CLA4 (second series), stronger effect = lower value
[32] = S. cerevisiae deletion strains, locus YNL322C, strain KRE1, stronger effect = lower value
[33] = S. cerevisiae deletion strains, locus YNR030W, strain Alg12, stronger effect = lower value
[34] = S. cerevisiae deletion strains, locus YPR135W, strain CTF4, stronger effect = lower value
[35] = S. cerevisiae strains, strain wild type, stronger effect = lower value

Measured: normalized growth

Cc1ccc(OCC(O)C(C)NC(C)C)c2c1CCC2 (stereo not drawn)
inactive: [1] 0.989 | [2] 0.993 | [3] 1.01 | [4] 0.961 | [5] 0.977 | [6] 0.982 | [7] 1.01 | [8] 1 | [9] 0.985 | [10] 1 | [11] 0.982 | [12] 0.972 | [13] 1 | [14] 1 | [15] 1

O=C(NC(=S)NNc1ncc(C(F)(F)F)cc1Cl)c1cccs1
active: S. cerevisiae deletion strains, locus YAR019C, strain CDC15, stronger effect = lower value 0.665 | S. cerevisiae deletion strains, locus YBL105C, strain PKC1, stronger effect = lower value 0.764 | S. cerevisiae deletion strains, locus YBR135W, strain CKS1, stronger effect = lower value 0.604 | S. cerevisiae deletion strains, locus YBR136W, strain MEC1, stronger effect = lower value 0.537 | S. cerevisiae deletion strains, locus YBR160W, strain CDC28, stronger effect = lower value 0.692 | S. cerevisiae deletion strains, locus YDL017W, strain CDC7, stronger effect = lower value 0.727 | S. cerevisiae deletion strains, locus YDL028C, strain MPS1, stronger effect = lower value 0.537 | [16] 0.576 | S. cerevisiae deletion strains, locus YDL108W, strain KIN28, stronger effect = lower value 0.726 | S. cerevisiae deletion strains, locus YDL132W, strain cdc53, stronger effect = lower value 0.588 | S. cerevisiae deletion strains, locus YDL214C, strain PRR2, stronger effect = lower value 0.218 | S. cerevisiae deletion strains, locus YDR052C, strain DBF4, stronger effect = lower value 0.581 | S. cerevisiae deletion strains, locus YDR054C, strain cdc34, stronger effect = lower value 0.492 | S. cerevisiae deletion strains, locus YDR226W, strain ADK1, stronger effect = lower value 0.527 | S. cerevisiae deletion strains, locus YDR477W, strain SNF1, stronger effect = lower value 0.31 | S. cerevisiae deletion strains, locus YER123W, strain YCK3, stronger effect = lower value 0.17 | S. cerevisiae deletion strains, locus YER133W, strain GLC7, stronger effect = lower value 0.37 | S. cerevisiae deletion strains, locus YFL009W, strain cdc4, stronger effect = lower value 0.51 | S. cerevisiae deletion strains, locus YFL029C, strain CAK1, stronger effect = lower value 0.59 | S. cerevisiae deletion strains, locus YFR003C, strain YPI1, stronger effect = lower value 0.738 | S. cerevisiae deletion strains, locus YFR019W, strain FAB1, stronger effect = lower value 0.384 | S. cerevisiae deletion strains, locus YFR028C, strain CDC14, stronger effect = lower value 0.482 | S. cerevisiae deletion strains, locus YGR040W, strain KSS1, stronger effect = lower value 0.28 | S. cerevisiae deletion strains, locus YGR052W, strain FMP48, stronger effect = lower value 0.171 | S. cerevisiae deletion strains, locus YGR092W, strain DBF2, stronger effect = lower value 0.163 | [17] 0.287 | S. cerevisiae deletion strains, locus YHR079C, strain IRE1, stronger effect = lower value 0.294 | S. cerevisiae deletion strains, locus YHR082C, strain KSP1, stronger effect = lower value 0.296 | S. cerevisiae deletion strains, locus YHR205W, strain SCH9, stronger effect = lower value 0.244 | S. cerevisiae deletion strains, locus YIL147C, strain SLN1, stronger effect = lower value 0.609 | S. cerevisiae deletion strains, locus YJL095W, strain BCK1, stronger effect = lower value 0.244 | S. cerevisiae deletion strains, locus YJL128C, strain PBS2, stronger effect = lower value 0.328 | S. cerevisiae deletion strains, locus YJL157C, strain FAR1, stronger effect = lower value 0.198 | S. cerevisiae deletion strains, locus YJR016C, strain ILV3, stronger effect = lower value 0.624 | S. cerevisiae deletion strains, locus YJR066W, strain TOR1 (second series), stronger effect = lower value 0.15 | S. cerevisiae deletion strains, locus YJR066W, strain TOR1, stronger effect = lower value 0.237 | S. cerevisiae deletion strains, locus YKL048C, strain ELM1, stronger effect = lower value 0.256 | S. cerevisiae deletion strains, locus YKL067W, strain YNK1, stronger effect = lower value 0.17 | S. cerevisiae deletion strains, locus YKL101W, strain HSL1, stronger effect = lower value 0.242 | S. cerevisiae deletion strains, locus YKL193C, strain SDS22, stronger effect = lower value 0.629 | S. cerevisiae deletion strains, locus YKL203C, strain TOR2, stronger effect = lower value 0.234 | S. cerevisiae deletion strains, locus YLR113W, strain HOG1, stronger effect = lower value 0.252 | S. cerevisiae deletion strains, locus YLR133W, strain CKI1, stronger effect = lower value 0.251 | S. cerevisiae deletion strains, locus YLR403W, strain SFP1, stronger effect = lower value 0.123 | S. cerevisiae deletion strains, locus YML070W, strain DAK1, stronger effect = lower value 0.247 | S. cerevisiae deletion strains, locus YMR001C, strain CDC5, stronger effect = lower value 0.549 | S. cerevisiae deletion strains, locus YMR205C, strain PFK2 (second series), stronger effect = lower value 0.23 | S. cerevisiae deletion strains, locus YMR277W, strain FCP1, stronger effect = lower value 0.413 | S. cerevisiae deletion strains, locus YNL006W, strain LST8, stronger effect = lower value 0.714 | S. cerevisiae deletion strains, locus YNL020C, strain ARK1, stronger effect = lower value 0.211 | S. cerevisiae deletion strains, locus YNL161W, strain CBK1, stronger effect = lower value 0.533 | S. cerevisiae deletion strains, locus YNL183C, strain NPR1, stronger effect = lower value 0.195 | S. cerevisiae deletion strains, locus YNL207W, strain RIO2, stronger effect = lower value 0.6 | S. cerevisiae deletion strains, locus YNL222W, strain SSU72, stronger effect = lower value 0.559 | S. cerevisiae deletion strains, locus YNL307C, strain MCK1 (second series), stronger effect = lower value 0.146 | S. cerevisiae deletion strains, locus YOL078W, strain AVO1, stronger effect = lower value 0.585 | S. cerevisiae deletion strains, locus YOL136C, strain PFK27, stronger effect = lower value 0.276 | S. cerevisiae deletion strains, locus YOR061W, strain CKA2, stronger effect = lower value 0.242 | S. cerevisiae deletion strains, locus YOR119C, strain RIO1, stronger effect = lower value 0.237 | S. cerevisiae deletion strains, locus YOR231W, strain MKK1, stronger effect = lower value 0.256 | S. cerevisiae deletion strains, locus YOR329C, strain SCD5, stronger effect = lower value 0.727 | S. cerevisiae deletion strains, locus YPL031C, strain PHO85, stronger effect = lower value 0.441 | S. cerevisiae deletion strains, locus YPL153C, strain RAD53, stronger effect = lower value 0.283 | S. cerevisiae deletion strains, locus YPL204W, strain HRR25, stronger effect = lower value 0.315 | S. cerevisiae deletion strains, locus YPL209C, strain IPL1, stronger effect = lower value 0.736 | S. cerevisiae deletion strains, locus YPL256C, strain CLN2, stronger effect = lower value 0.367 | S. cerevisiae deletion strains, locus YPR025C, strain CCL1, stronger effect = lower value 0.745 | S. cerevisiae deletion strains, locus YPR106W, strain ISR1, stronger effect = lower value 0.472 | S. cerevisiae deletion strains, locus YPR111W, strain DBF20, stronger effect = lower value 0.453 | S. cerevisiae deletion strains, strain NNK1, stronger effect = lower value 0.492 | S. cerevisiae deletion strains, strain TSCII, stronger effect = lower value 0.524

NCCS(=O)O
inactive: [18] 1.01 | [1] 0.998 | [2] 1.01 | [3] 1 | [4] 1.02 | [5] 1 | [7] 1 | [19] 1.01 | [8] 1.01 | S. cerevisiae deletion strains, locus YMR307W, strain GAS1, stronger effect = lower value 1.01 | [11] 1 | [12] 1 | [13] 0.991 | [14] 1.03 | [20] 1

CC(=O)c1ccccc1OC(=O)c1c(-c2c(Cl)cccc2Cl)noc1C
inactive: [18] 0.996 | [21] 0.994 | S. cerevisiae deletion strains, locus YCL061C, strain MRC1, stronger effect = lower value 0.996 | [16] 1.02 | [3] 0.882 | [22] 1.01 | [6] 1.01 | [7] 0.998 | [17] 0.834 | [23] 0.988 | [24] 0.984 | [19] 1.01 | S. cerevisiae deletion strains, locus YKL190W, strain CNB1, stronger effect = lower value 0.995 | [25] 0.923 | [26] 1 | [27] 0.985 | [28] 0.935 | [29] 1.04 | [30] 1 | [8] 0.991 | [9] 1 | [10] 1 | [31] 1.02 | [32] 1.01 | [33] 1 | [15] 1.02 | [20] 0.996 | [34] 1.12 | [35] 1.01

Cc1onc(-c2ccccc2)c1C(=O)On1c(-c2ccccc2)nc2ccccc2c1=O
active: S. cerevisiae deletion strains, locus YDL134C, strain PPH21, stronger effect = lower value 0.922 | [17] 0.196 | [25] 0.236 | [27] 0.537 | [28] 0.21 | [31] 0.816 | [32] 0.928 | [33] 0.852 | S. cerevisiae deletion strains, locus YOL006C, strain TOP1, stronger effect = lower value 0.63 | [20] 0.82 | [34] 0.368 | [35] 0.888
inactive: [18] 0.963 | [21] 0.988 | [16] 0.944 | [3] 0.902 | [22] 0.933 | [6] 0.953 | [23] 1.05 | [24] 0.987 | [19] 0.92 | [26] 0.979 | [29] 0.934 | [30] 0.953 | [8] 0.932 | [9] 0.961 | [10] 1 | [15] 0.973
